From PubChem
KCNQ2 enhance – enhances the rat KCNQ2 potassium channel | O88943 | 310,000 tested, 0.54% active | B-score at 10 µM | AID 2239 | CHO-K1 KCNQ2, FluxOR thallium flux fluorescence; active compounds read high;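 active = fluorescence ratio B-score at least 3 SD of library B-scores, with initial fluorescence B-score within 3 of them, cut at about 5.3 in these data; same plate scores as AID 2156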;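 also: B-score of peak minus minimum over baseline fluorescence ratio after K+ and Tl+ stimulus; positive B-score means potentiation of KCNQ2 with more thallium influx and brighter signal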
KCNQ2 block – blocks the rat KCNQ2 potassium channel | CHO-K1 KCNQ2, FluxOR thallium flux, 20 min; active compounds read low | B-score at 10 µM | AID 2156 | O88943 | 310,000 tested, 1.1% active;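 active = fluorescence ratio B-score at most minus 3 library SDs, with starting brightness B-score within 2 library SDs, cut at about -5.5 in these data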
Kir21 confirm – confirmation of mouse Kir2.1 potassium channel inhibitors; Tl flux remaining, % of negative control (active compounds read low), % at 10 µM; 2,300 tested, 41% active; AID 2032; Kir2.1-expressing cells, FluxOR thallium flux fluorescence; active compounds read low; shares compounds with KCNQ2 enhance;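 active = Primary-screen hit whose thallium flux fell at least 3 control SD below untreated wells in both duplicates, with normal baseline fluorescence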
Target sequence (P35561 whole entry, looked up): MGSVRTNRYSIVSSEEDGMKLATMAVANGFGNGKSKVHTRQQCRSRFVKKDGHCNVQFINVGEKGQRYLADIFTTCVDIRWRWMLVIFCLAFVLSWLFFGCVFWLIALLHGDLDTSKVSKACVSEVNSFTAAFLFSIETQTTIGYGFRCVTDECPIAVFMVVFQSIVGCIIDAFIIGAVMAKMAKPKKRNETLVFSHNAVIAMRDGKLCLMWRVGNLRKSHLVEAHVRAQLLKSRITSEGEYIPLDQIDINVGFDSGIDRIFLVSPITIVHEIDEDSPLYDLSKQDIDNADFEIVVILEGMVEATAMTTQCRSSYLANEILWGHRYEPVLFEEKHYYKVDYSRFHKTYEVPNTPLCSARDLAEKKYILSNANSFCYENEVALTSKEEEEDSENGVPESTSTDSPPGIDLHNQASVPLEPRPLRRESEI
HEK293 Tl flux – alters thallium flux in parental HEK293 cells, Kir2.1 counter-screen; shares compounds with KCNQ2 enhance; FluxOR thallium flux fluorescence; 0% = unstimulated blank wells; AID 2105; 2,300 tested, 19% active; FluxOR signal as % of negative control (100 = no effect), % at 10 µM;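 active = dye signal at least 3 control SD above or below untreated wells in both duplicates, raw fluorescence within 3, either direction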;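 also: percent is based on the flux ratio of peak minus minimum fluorescence over baseline F0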
CHO-K1 ctr – counter-screen for KCNQ2 potentiators: effect in parental CHO-K1 cells. shares compounds with KCNQ2 enhance. activity increase over 3SD of controls, % at 10 µM. 1,200 tested, 43% active. FluxOR thallium flux fluorescence; zero = vehicle mean+3SD, 100% = vehicle-minus-blank window;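 active = signal rise of at least 3 SD above the untreated control mean, in both duplicate wells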;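 also: counter screen of KCNQ2 potentiator hits so any rise reflects channel-independent effects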
KCNQ1 sel pot – human KCNQ1 counter-target activity of KCNQ2 potentiators; 1,200 tested, 28% active; shares compounds with KCNQ2 enhance; AID 2283; CHO KCNQ1 stable, FluxOR thallium flux fluorescence; beyond 3SD, as % of vehicle-control signal; activation over 3SD threshold, % at 10 µM;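 active = fluorescence ratio rise of at least 3 SD of vehicle wells above their mean, in both replicate wells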
KCNQ2 pot confirm – rat KCNQ2 channel potentiator confirmation. shares compounds with KCNQ2 enhance. CHO-KCNQ2 cells, FluxOR thallium flux fluorescence. potentiation, less the hit threshold, % at 10 µM. 1,200 tested, 68% active. AID 2287;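 active = fluorescence ratio rising 3 SD or more over the vehicle control mean in both replicates, plus primary screen hit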;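 also: peak minus minimum thallium fluorescence divided by baseline after K/Tl stimulus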
Kir21 spec – tests whether KCNQ2 potentiators also affect mouse Kir2.1; activity over 3SD threshold, % at 10 µM; shares compounds with KCNQ2 enhance; HEK293 Kir2.1, FluxOR thallium flux fluorescence; 1,200 tested, 2% active; AID 2345;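 active = fluorescence ratio rise of at least 3 SD above the vehicle-control mean, seen in both replicates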
KCNQ2 W236L pot – KCNQ2 potentiators acting on retigabine-insensitive rat KCNQ2 W236L mutant. 940 tested, 10% active. CHO KCNQ2-W236L, automated patch clamp current. current increase over 3SD of negative controls (%), active compounds read high, % at 25 µM. shares compounds with KCNQ2 enhance;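 active = current increase at least 3 SD of the untreated controls above them in both duplicate recordings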
Numbers stand for hits; - = inactive; . = not tested or not shown. In the library only some 1.6% were active in any assay of this set; here they are far more common.

SMILES	KCNQ2 enhance	KCNQ2 block	Kir21 confirm	HEK293 Tl flux	others
COc1ccc(C(=O)Cc2cc(OC)c(OC)cc2C(=O)c2ccccc2F)cc1OC	-	-	.	.
CCN(CC(=O)Nc1c(F)cccc1F)C(=O)c1ccc(Cl)c(S(=O)(=O)N2CCCCC2)c1	.	-	.	.
CC(=O)Nc1cccc(NC(=O)CCCC2CCCCC2)c1	-	-	.	.
O=C(CSc1cccc[n+]1[O-])N1CCCc2ccccc21	14.9	-	-	-	CHO-K1 ctr=-;KCNQ1 sel pot=1.2;KCNQ2 pot confirm=-;Kir21 spec=-
CCn1c(=O)c(-c2cc(=O)[nH][nH]2)c(O)c2ccccc21	.	-	.	.
CCOc1ccc(C(C)=O)cc1CSc1nnnn1-c1ccc(O)cc1	.	-	62%	-
COc1cc(/C=C/c2ccc3cccc(O)c3n2)cc(OC)c1OC	5.3	-	-	-	CHO-K1 ctr=8.5;KCNQ1 sel pot=0.7;KCNQ2 pot confirm=-;Kir21 spec=-
CC(=O)C1=C(S(=O)(=O)c2ccc(C)cc2)CS(=O)(=O)C1	16.7	-	-	72.5%	CHO-K1 ctr=-;KCNQ1 sel pot=-;KCNQ2 pot confirm=76.7;Kir21 spec=-;KCNQ2 W236L pot=76.4%
O=C(Nc1cccc(Cl)c1)c1cc(S(=O)(=O)N2CCOCC2)cs1	.	-	.	.
O=C(/C=C/Nc1ccc(Cc2ccc(N/C=C/C(=O)C(F)(F)F)cc2)cc1)C(F)(F)F	-	-	.	.
O=C(CSc1nc2ccccc2c(=O)n1Cc1ccco1)NCc1ccco1	-	-	.	.
CCCc1cc2c(cc1NC(=O)c1ccccc1C)OCO2	-	-	.	.
CCOc1ccccc1NC1=NC2CS(=O)(=O)CC2S1 (centres undefined)	-	-	.	.
CCCn1c(=O)c(C(=O)NCCc2ccccc2)c(O)c2ccccc21	.	-	.	.
O=c1cc(-c2ccccc2)nc2c(-c3ccccc3)c(C(F)(F)F)[nH]n12	23.1	-	-	366.0%	CHO-K1 ctr=6.8;KCNQ1 sel pot=-;KCNQ2 pot confirm=94.1;Kir21 spec=-;KCNQ2 W236L pot=-
CC#CC(=O)N1CCC(CCC(=O)N(C)Cc2ccccc2)CC1	-	-	.	.
O=C(CCC1CCCCC1)NCCN1C2=NC[C@H](Cc3ccc(O)cc3)N2C[C@H]1Cc1ccc(O)cc1	-	-	.	.
O=C(OCC(=O)N1CCCc2ccccc21)c1ccc(F)c(S(=O)(=O)N2CCOCC2)c1	-	-	.	.
O=C(NC1CC1)C1CCN(C2CCN(C(=O)c3c(F)cccc3Cl)CC2)CC1	.	-	.	.
O=Cc1ccc(-c2ccccc2OC(F)(F)F)o1	6.56	-	-	-	CHO-K1 ctr=-;KCNQ1 sel pot=-;KCNQ2 pot confirm=-;Kir21 spec=-
Nc1nc2c(s1)CCCCCCCCCC2	6	-	64%	70%	CHO-K1 ctr=-;KCNQ1 sel pot=89;KCNQ2 pot confirm=-;Kir21 spec=-;KCNQ2 W236L pot=-
CCOC(=O)N1CCC(C(=O)NNC(=O)c2ccc(Cl)cc2Cl)CC1	-	-	.	.
Cc1ccc(NC(=O)C2CCCC2)c(Br)c1	-	-	.	.
COc1cc(CC(NC(C)=O)C(=O)NC2CCN(c3c4c(nc5ncnn35)CCC4)CC2)cc(OC)c1 (centres undefined)	-	-	.	.
Cc1cccc(C)c1NC(=O)NC1(C(=O)N2CCCC2)CCCCC1	.	-	.	.
SMILES	KCNQ2 enhance	KCNQ2 block	Kir21 confirm	HEK293 Tl flux	others
COc1ccc(C[C@H]2CN3C(=NC[C@@H]3C(C)C)N2CCNC(=O)c2ccc(C)c(Br)c2)cc1	.	-	49%	-
CCC[C@H]1COCCS(=O)(=O)N1Cc1ccc(Br)cc1	-	-	-	128%
Cc1ccccc1CSCc1nc2ccccc2[nH]1	.	-	.	.
N/C(=N\OS(=O)(=O)c1ccc(Br)cc1)c1ccncc1	5.6	-	-	-	CHO-K1 ctr=24;KCNQ1 sel pot=-;KCNQ2 pot confirm=-;Kir21 spec=-
COc1ccc(C(CNc2ccc(S(C)(=O)=O)cc2[N+](=O)[O-])N(C)C)cc1OC (centres undefined)	-	-	.	.
CCOc1ccccc1CNC(=O)CCC(=O)N1Cc2ccccc2Oc2ncccc21	.	-	.	.
Cc1cccc(OCC(O)CN2CCc3ccccc3C2)c1 (centres undefined)	-	-	42.0%	-
CCCCCCc1cc2cc(S(=O)(=O)c3ccc(Cl)cc3)c(=O)oc2cc1O	-	-	.	.
C/C(=N\NC(=O)c1cc(C)oc1C)c1ccc2ccccc2c1	.	-	.	.
